The record followed here is PubChem BioAssay AID652105 (National Center for Advancing Translational Sciences (NCATS), 2013).

The campaign covered roughly 330,000 compounds. About 4,100 (1.2%) were called active. Inconclusive results (about 2%) are left out. How the source made its calls: active means max response of -50% or lower; inconclusive means between -30% and -50%; inactive means -30% or higher. The entries come from a sample that favours actives as a whole.
On the % scale 0 is the no-effect control and ±100 the full control effect.

The target of the experiment is Phosphatidylinositol 5-phosphate 4-kinase type-2 alpha (Homo sapiens) (UniProt P48426). As to the kind of experiment: qHTS for Inhibitors of phosphatidylinositol 5-phosphate 4-kinase (PI5P4K). Further: value at the top dose of about 77 µM. As to conditions: PI5P4Kalpha enzyme, ADP-Glo luminescence, 60 min; hits give low values. An outline of the steps: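 Quantitative HTS of the MLSMR library against PI5P4Kalpha with substrate. ATP added last at 5 microM final; room temperature, 60 minutes. Remaining ATP depleted, ADP converted and read as luminescence.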
Chain of Phosphatidylinositol 5-phosphate 4-kinase type-2 alpha (Homo sapiens) (P48426 whole entry, looked up): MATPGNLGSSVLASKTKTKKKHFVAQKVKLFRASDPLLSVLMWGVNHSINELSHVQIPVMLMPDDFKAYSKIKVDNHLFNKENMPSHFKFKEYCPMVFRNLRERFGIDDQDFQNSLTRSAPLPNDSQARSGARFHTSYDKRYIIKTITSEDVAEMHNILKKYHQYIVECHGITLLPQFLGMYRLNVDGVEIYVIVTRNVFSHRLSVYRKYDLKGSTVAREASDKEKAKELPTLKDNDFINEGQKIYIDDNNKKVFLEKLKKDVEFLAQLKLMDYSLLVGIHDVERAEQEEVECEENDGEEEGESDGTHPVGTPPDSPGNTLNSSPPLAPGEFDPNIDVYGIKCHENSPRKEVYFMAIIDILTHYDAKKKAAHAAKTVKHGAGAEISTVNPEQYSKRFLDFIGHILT
A general note: Quantitative high-throughput screening tests each substance at several concentrations.
Turning to `C=CCC[C@H](CCCCC)OC(=O)/C=C/[C@H](O)[C@@H](O)C[C@@H](O)CC=C`, the max response is 17.1% (inactive). As for `COc1cc(NC(=O)COc2ccccc2Cl)ccc1NC(=O)C(C)C`, the figure is -11.3% (inactive); as for `Cn1nnnc1SCC(=O)Nc1nc2ccccc2s1`, 5.87% (inactive).

Consider `CCCNC(=O)c1cc(C2CCCCN2C(=O)OC)on1` (configuration not stated), for which the max response is -2.43% (inactive). Turning to `COC(=O)[C@]12CCCCC=C1N(CCC1=CCCCC1)C(=O)[C@H](CC(=O)N1CCSCC1)C2`, the max response is 6.76% (inactive). The figure for `CCS(=O)(=O)C1=NSC2=NC(=O)/C(=C\c3ccc(OS(=O)(=O)c4ccccc4)cc3)C(=N)N21` is -73.6% (active); for `CN1OC[C@@H]2CN(C(=O)c3cccnc3)[C@H](c3ccc(N4CCCCC4)cc3)C[C@@H]21` it is -1.25% (inactive).

For `O=C1NC[C@H](CCCCN2C[C@H](Cc3ccc(O)cc3)N(CC3CCCCC3)C(=O)C2=O)N(CCc2ccccc2)C1=O`, the max response was -0.0714% (inactive). The figure for `FC(F)(F)c1cccc(-c2nc3ccccc3n2C(c2ccccc2)c2nc3ccccc3[nH]2)c1` (configuration not stated) is -4.13% (inactive); for `O=C(CNC(=O)C1COc2ccccc2O1)N/N=C/c1cc(Br)c(O)c(Br)c1` (configuration not stated) it is -78.5% (active); for `COCCCNC(=O)c1ccc(-c2c(C)noc2C)c2ccoc12` it is -2.64% (inactive). As for `CCCc1[nH]nc2c1C(C1CC=CCC1)C(C#N)=C(N)O2` (configuration not stated), the max response is -60.2% (active). For `CC(=O)NCCc1nc2cc(NC(=O)c3ccccc3)ccc2n1C`, the max response is -3.2% (inactive). Take `Cc1csc(NC(=O)Nc2ccccc2[N+](=O)[O-])n1`: the max response was 3.76% (inactive).

Consider `C=C1c2c(Cl)ccc(O)c2C(O)=C2C(=O)[C@]3(O)C(O)=C(C(N)=O)C(=O)[C@@H](N(C)C)[C@@H]3[C@@H](O)C12` (some centres not stated), for which the max response was -76.5% (active). With `COc1ccc(S(=O)(=O)N(C)C[C@H]2OCc3cnnn3CCCC(=O)N([C@H](C)CO)C[C@H]2C)cc1`, the max response is 3.6% (inactive). As for `CC(=O)Nc1cc(-c2ccccc2N(C)C)cn2c(-c3ccc(F)c(Cl)c3)cnc12`, the max response was -1.56% (inactive). Regarding `COC(=O)C1=C(C)N(C)C(=O)NC1c1ccc([N+](=O)[O-])o1` (configuration not stated), the max response is -6.27% (inactive). On to `COc1ccc(C(C(=O)NCc2ccccc2)n2c(=O)c(-c3ccccc3)nc3ccccc32)cc1` (configuration not stated), for which the max response is 7.1% (inactive). As for `CCC(=C/c1sc2ccc3ccccc3c2[n+]1C)/C=C1\Sc2ccc3ccccc3c2N1C`, the figure is -90.2% (active); as for `Clc1cccc(Cc2c(-c3cccc(Cl)c3)nc3ccc(Cl)cn23)c1`, -3.6% (inactive). For the compound `COc1ccc(OC)c2sc(NC(=O)C3COc4ccccc4O3)nc12` (configuration not stated), the max response is 2.71% (inactive). The figure for `Cc1nn(CC(=O)Nc2ccc(F)cc2)c(=O)c2ccccc12` is -3.79% (inactive); for `CCOC(=O)[C@]12CCCC=C1N(CCC1=CCCCC1)C(=O)[C@H](CC(=O)NCCCOC)C2` it is -1.91% (inactive). Consider `COCCNc1nc(Nc2ccccc2Cl)c2sc(-c3ccccc3)cc2n1`, for which the max response is -2.99% (inactive). For the compound `COc1ccc(/C=C(\C#N)C(=O)OCC(=O)N(C)C2CCS(=O)(=O)C2)cc1` (configuration not stated), the max response was 4.63% (inactive). `CN(C(=O)CN1CCN(c2cc(-c3ccc(OCc4ccccc4)cc3)ncn2)CC1)c1ccccc1`: the max response is -25% (inactive). As to `COc1cccc(/C=N/Nc2ccc(S(=O)(=O)Nc3ccccc3C(=O)O)cc2[N+](=O)[O-])c1O`, the max response was -74.4% (active). As for `O=C(Cc1cccs1)Nc1nnc(SCc2ccc(F)cc2)s1`, the figure is 6.84% (inactive).

With `O=C1NC[C@@H](CCCCN2CCN(CCc3ccc(O)cc3)C(=O)C2=O)N(CC2CCCCC2)C1=O`, the max response is -1.17% (inactive). The figure for `N#CCC(=O)Nc1ccc(C(=O)OCC(=O)Nc2sc3c(c2C#N)CCCC3)cc1` is -64.2% (active).

`CN(Cc1cn(Cc2ccc(C(F)(F)F)cc2)nn1)C1CN(Cc2cn(Cc3ccc(C(F)(F)F)cc3)nn2)S(=O)(=O)C1` (configuration not stated): the max response was 11.5% (inactive). As for `O=C(N/N=C/c1cc(Cl)cc([N+](=O)[O-])c1O)C(O)(c1ccccc1)c1ccccc1`, the max response is 3.34% (inactive).

For `O=C(NC(c1ccc(-c2ccccc2)cc1)c1cnccn1)C1CCN(CCOc2ccc(Cl)cc2Cl)CC1` (configuration not stated), the max response is 31% (inactive). For the compound `O=C1NC[C@H](CCCCN2C[C@H](Cc3ccc(O)cc3)N(CCc3ccccc3)C(=O)C2=O)N(CCc2ccccc2)C1=O`, the max response was -2.29% (inactive). With `O=C(Nc1nc(-c2ccncc2)cs1)C1COc2ccccc2O1` (configuration not stated), the max response is -62.8% (active). As for `Cc1cc(O)ccc1-c1cc(C(=O)NCc2cc(C(F)(F)F)cc(C(F)(F)F)c2)[nH]n1`, the figure is -3.12% (inactive). For the compound `O=C(Nc1ncc([N+](=O)[O-])s1)C1COc2ccccc2O1` (configuration not stated), the max response is -21.4% (inactive). In the case of `COC(=O)[C@@]12C[C@@H](CC(=O)NCCCCc3ccccc3)C(=O)N(Cc3ccccc3)C1=CCC(C)(C)C2`, the max response is 14.2% (inactive).

For `O=C1/C(=C/c2ccc(F)cc2)SC(=S)N1CCCC(=O)N1CCCCC1CCO` (configuration not stated), the max response is 0.801% (inactive). Consider `CC1(C(=O)NS(=O)(=O)Cc2cccc(Cl)c2)CCN1C(=O)Cc1ccccc1` (configuration not stated), for which the max response was 1.29% (inactive). The figure for `CCCc1c(-c2ccccc2F)ncn1Cc1ccccc1OC` is 4% (inactive); for `O=C(/C=C/c1ccc2c(c1)OCCO2)c1ccc(O)cc1` it is -20.1% (inactive). As for `COc1cccc(CNS(=O)(=O)c2ccc3c(c2)CC(C)N3C(C)=O)c1` (configuration not stated), the figure is -2.98% (inactive). The figure for `CC[C@@H]1Cc2cc(O)ccc2C2=C1c1ccc(O)cc1C[C@H]2CC` is -54.7% (active); for `C/C(=N\NC(=O)c1ccc2ccccc2c1)c1cccnc1` it is -3.12% (inactive); for `CC(Sc1ccc(S(=O)(=O)N2CCN(C)CC2)cn1)C(=O)NC1CCCC(C)C1C` (configuration not stated) it is 0.777% (inactive).

On to `OC[C@@H]1CN(Cc2ccc3c(c2)OCO3)C[C@H](n2cnc3c(NCc4ccco4)ncnc32)O1`, for which the max response is -4.15% (inactive). As for `Cc1ccc(CSc2nc(-c3ccccc3)c(C#N)c(=O)[nH]2)cc1`, the figure is -3.14% (inactive). `O=CNc1cc(-c2ccc(C(=O)N3CCOCC3)cc2)cn2c(-c3ccc(F)cc3)cnc12`: the max response was -15.7% (inactive). For `CC(=O)Nc1cccc(Nc2ccc(C#N)cc2)c1`, the max response is 1.81% (inactive). Turning to `CCCCC(=O)NNC(=S)NC(=O)C(c1ccccc1)c1ccccc1`, the max response was -62.6% (active).
